The source of these data is PubChem BioAssay (NCI).

Common to all, as to assay: NCI-60 one-dose screen, 48 h (100 = growth as untreated, 0 = no growth, -100 = all killed)
Common to all, as to settings: 10 µM unless noted

Test [1] relates to SK-MEL-2 melanoma.
Test [2] has as its system EKVX NSCLC.
Test [3] concerns SN12C renal.
In test [4] the test system is UO-31 renal.
The subject of test [5] is TK-10 renal.
Test [6] relates to ACHN renal.
Test [7] concerns CAKI-1 renal.
For test [8], the system named is CCRF-CEM leukemia.
For test [9], the system named is MOLT-4 leukemia.
The test system of test [10] is RPMI-8226 leukemia.
Test [11] relates to OVCAR-8 ovarian.
The test system of test [12] is OVCAR-5 ovarian.
Test [13] relates to OVCAR-4 ovarian.
Test [14] has as its system SK-OV-3 ovarian.
Test [15] concerns IGROV1 ovarian.
Test [16] deals with OVCAR-3 ovarian.
The test system of test [17] is HS 578T breast.
Test [18] has as its system NCI/ADR-RES ovarian.
The subject of test [19] is A498 renal.
The test system of test [20] is SR leukemia.

Compounds without any hit were thinned out: in the full panel of roughly 83,000, 20% have a hit.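 Compound tested at a single concentration for 48 hours in 96-well plates; a percent growth value below 10 was scored as active.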 Values without a mark were called inactive. Calls of active or inactive are those of the source.

Regarding `COc1ccc(OC)c(NC(=O)c2cc(S(=O)(=O)N3CCc4ccccc43)ccc2OC)c1`, the growth in test [1] is 36.4%; in test [2], 94.9%; in test [3], 95%; in [4], 42.2%; in test [5], 91.9%; in [6], 93.3%. Further, the growth in test [7] is 107%; in test [8], 107%; in test [9], 106%; in [10], 82.6%; in test [11], 75.5%; in [12], 89.8%. In addition, the growth in test [13] was 94.2%; in [14], 92.6%; in [15] it was -39.9% (active); in test [16], 112%; in test [17], -43.4% (active); in [18] it was 94.3%.
Consider `COc1ccc(C2CC(c3cccs3)=NN2c2ccc(S(=O)(=O)NC(=O)Nc3ccc(C)cc3)cc2)cc1` (stereo not given), for which the growth was 60.9% in test [1]; 111% in test [3]; 85.7% in test [4]; 96.8% in [5]; 96.6% in [6]; 95.8% in test [7]. Also, the growth in test [19] was 109%; in [8] it was 87.9%; in [9] it was 94.4%; in test [20], 84.7%; in test [10], 83.4%; in test [11] it was 99.8%. The growth in test [12] was 115%; in test [13] it was 106%; in test [14], 78.3%; in [15], 108%; in [16], 98.2%; in test [17], 96%. Also, in test [18], the growth is 103%.
For `COc1ccc(Cl)cc1NC(N)=S`, the growth in test [1] was 107%; in [2], 105%; in [3], 105%; in test [4], 97%; in test [5] it was 89.5%; in test [6] it was 110%. The growth in [7] is 97.3%; in test [8] it was 105%; in [9], 99.7%; in test [10] it was 100%; in [11] it was 108%; in test [12] it was 113%. For the same compound, the growth in [13] is 94.8%; in [14], 118%; in [16], 108%; in [17], 104%; in [18] it was 105%.
For the compound `CCCCCC/C=C\CCCCCCCCOc1ccc(CCOP(=O)(O)OCC[N+](C)(C)C)cc1`, the growth in [1] is 91%; in [2] it was 95.3%; in test [3] it was 91.4%; in [4] it was 83.2%; in test [5] it was 23.5%; in test [6], 91.7%. Further, the growth in [7] is 36.9%; in test [9], 54.1%; in test [20], 50.7%; in [10], 23.8%; in [11], 80.9%; in test [12] it was 90.3%. Besides, the growth in test [13] was 86.1%; in [15], 42.6%; in test [16] it was 74.8%; in test [17], 89.5%; in test [18], 100%.
On to `ClC1=C(Cl)C(Cl)=C(Cl)C1=Cc1ccc(Cl)cc1Cl`, for which the growth in [1] is -2.84% (active); in [2], -19.8% (active); in [3] it was -31.1% (active); in test [4] it was -81.8% (active); in [5] it was -5.11% (active); in [6], -75.7% (active). Also, the growth in test [7] is -41.2% (active); in test [8], 3.34% (active); in [9] it was 4.59% (active); in test [20], 2.92% (active); in [10] it was -10.7% (active); in test [11], 2.92% (active). For the same compound, the growth in [13] is 5.94% (active); in test [14] it was 38.5%; in test [15] it was 7.32% (active); in test [16] it was -83.7% (active); in test [17] it was 11.6%; in [18] it was -34.8% (active).
For `CC1=C(C#N)C(C)(C)C(C#N)=C(C)N1`, the growth in test [1] is 109%; in [3], 99.5%; in test [4], 91.1%; in test [5] it was 103%; in test [6], 101%; in [7], 103%. For the same compound, the growth in test [19] is 88.6%; in test [8], 98%; in test [9] it was 102%; in [20] it was 95.8%; in [10], 98.3%; in test [11] it was 100%. For the same compound, the growth is 87.7% in test [12]; 99.2% in test [13]; 110% in test [14]; 121% in [15]; 107% in test [16]; 102% in test [17].
Regarding `Cc1cc(C(=O)CSc2nc3ccccc3c(=O)[nH]2)c(C)n1C`, the growth in test [1] is 87.9%; in test [2], 94.9%; in test [3] it was 95.4%; in test [4], 38.9%; in test [5], 93.1%; in test [6], 107%. Moreover, the growth in test [7] was 95.9%; in test [8], 87.2%; in [9] it was 118%; in test [10], 91.6%; in [12] it was 90.8%; in test [13] it was 123%. The growth in test [15] is -33.9% (active); in test [16], 91%; in test [17] it was -35.7% (active); in test [18], 103%.
As for `Nc1c(C(=O)Nc2cccc(Cl)c2Cl)sc2nc3c(cc12)C(=O)CCC3`, the growth in test [1] is 38%; in test [3], 86.8%; in test [4] it was 78.8%; in test [5] it was 81.9%; in test [6], 98.1%; in [7] it was 79%. For the same compound, the growth is -3.22% (active) in [19]; 86.2% in test [8]; 106% in [9]; 95.6% in test [20]; 102% in [10]; 114% in [11]. For the same compound, the growth was 99.1% in [12]; 104% in test [13]; 24.2% in test [14]; 72.8% in [15]; 95.6% in test [16]; 88.2% in test [17]. In [18], the growth is 73.4%.
For the compound `O=C1Nc2cc(Cl)ccc2Oc2cc(Oc3ccccc3)ccc21`, the growth is 48% in test [1]; 72% in test [2]; 68% in [3]; 53.4% in test [4]; 78% in test [5]; 83.7% in test [6]. Moreover, the growth in test [7] is 51%; in [8] it was 54.6%; in test [9], 45.9%; in test [20] it was 20.7%; in [11], 88%; in [12], 83%. The growth in [13] is 71.5%; in test [14], 47.4%; in test [15], 63.3%; in test [16], 27.6%; in [17], 43.3%; in test [18], 18.9%.
